Our source for the activity (protection/inhibition) values is PubChem BioAssay AID651871 (Sanford-Burnham Center for Chemical Genomics, 2012).

The structures appear in SMILES notation. “And” between values parts separate entries of the source, which are not always exact repeats. Equal values may be shown once.

For the experiment, the system named is HL-1. Kind of experiment: cardiomyocyte survival under oxidative or metabolic stress – cell-based, panel, H9c2 and HL-1, ATP luminescence, set 2, SAR follow-up (AID 651871).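 Further: cells exposed to stressor for 2 h before ATP readout; reference of the scale not given here.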 The following applies: H9c2/HL-1 cardiomyocytes, 2-deoxyglucose stress, with 2-deoxyglucose, run 13, at 19.8 µM (top of the series).

`COc1ccc2c(c1OC)C(=O)N1c3ccccc3C(=O)N(Cc3cccc(Cl)c3Cl)C21` (stereo unspecified): the activity (protection/inhibition) is 84.6% and 38.5%.
